PubChem BioAssay (NCI)
About 83,000 compounds went through this panel and 20% of them were active in at least one assay; those are over-represented in the sample as a whole.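 Percent growth is the endpoint: 0 to 100 indicates growth inhibition (40 means 60% inhibition), 0 means no net growth, and negative values indicate cell death.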 The source made the active and inactive calls. How the source made its calls: active means growth percent below 10; inactive means the rest.

Legend:
Assay in all cases: NCI-60 one-dose screen, 48 h (100 = growth as untreated, 0 = no growth, -100 = all killed)
Details in all cases: 10 µM unless noted
[1] = test system: DU-145 prostate
[2] = test system: K-562 leukemia
[3] = test system: MALME-3M melanoma
[4] = test system: MDA-MB-231 breast
[5] = test system: RXF 393 renal
[6] = test system: SF-268 CNS
[7] = test system: SF-295 CNS
[8] = test system: SF-539 CNS
[9] = test system: UACC-257 melanoma
[10] = test system: M14 melanoma
[11] = test system: HCT-15 colon
[12] = test system: HT29 colon
[13] = test system: SNB-75 CNS
[14] = test system: U251 CNS
[15] = test system: PC-3 prostate
[16] = test system: SK-MEL-5 melanoma
[17] = test system: UACC-62 melanoma
[18] = test system: LOX IMVI melanoma
[19] = test system: SK-MEL-28 melanoma

Measured: growth

CCN(CC)CCCNc1cc(OC)cc2nc3cc(Cl)ccc3nc12
active: [1] 0.94% | [2] -56.5% | [3] -84.7% | [4] -25.9% | [5] -10.9% | [6] -35.5% | [8] -77.6% | [9] -79.7% | [10] -94.2% | [11] -11.9% | [12] -9.49% | [13] -2.74% | [14] 4.3% | [15] 2.49% | [16] -99.5% | [17] -80.6% | [18] -58.7% | [19] -79.1%
inactive: [7] 18.1%

CCc1ccc(C(c2ccc(CC)cc2)C(Cl)(Cl)CCl)cc1
inactive: [1] 110% | [2] 106% | [3] 96.6% | [4] 88.7% | [5] 131% | [6] 93.7% | [7] 105% | [8] 96.3% | [9] 110% | [10] 100% | [11] 89.7% | [12] 76.8% | [13] 80.6% | [14] 89% | [15] 80.5% | [16] 90% | [17] 88.2% | [18] 93.6% | [19] 92.4%

COc1ccc(CCN2CCCn3c2nc2ccccc2c3=O)cc1
inactive: [1] 16.4% | [2] 13.1% | [3] 59.8% | [4] 42.5% | [6] 56.9% | [7] 20.4% | [9] 81.3% | [10] 21.4% | [11] 22.2% | [12] 11.8% | [13] 17.5% | [14] 29% | [15] 42% | [16] 15.5% | [17] 26.5% | [18] 15.1% | [19] 49.6%
active: [5] -0.0509% | [8] -16.3%

CC(=O)CC(C)(C)c1ccc(Cl)cc1
inactive: [1] 108% | [2] 101% | [3] 108% | [4] 106% | [5] 98% | [6] 95.7% | [7] 101% | [8] 102% | [9] 101% | [10] 96.8% | [11] 101% | [12] 98.1% | [13] 81.9% | [14] 98.7% | [15] 93.6% | [16] 108% | [17] 101% | [18] 97.3% | [19] 115%

O=C1Nc2c(ccc(Cl)c2Cl)/C1=C/c1cc(Br)c(O)c(Br)c1
inactive: [1] 84.6% | [2] 51.8% | [3] 29.4% | [4] 74.8% | [5] 75.9% | [6] 75.7% | [7] 13.4% | [8] 51.6% | [9] 40% | [10] 33.2% | [11] 52.4% | [12] 56.6% | [13] 70.2% | [14] 66.2% | [15] 59.4% | [16] 23.2% | [17] 26.1% | [18] 59.6% | [19] 58.3%

COc1ccc(OCC(=O)Nc2ccc(-c3nc4ccccc4s3)cc2C)cc1
inactive: [1] 110% | [2] 59.5% | [3] 100% | [4] 85.7% | [5] 115% | [6] 94.3% | [7] 99.8% | [8] 89.6% | [9] 109% | [10] 89.9% | [11] 85.9% | [12] 91.7% | [13] 83.4% | [14] 96.2% | [15] 75.9% | [16] 70.8% | [17] 83.2% | [18] 89% | [19] 107%

CCNS(=O)(=O)c1ncnc2nc[nH]c12
inactive: [1] 102% | [2] 109% | [3] 116% | [4] 119% | [5] 122% | [6] 132% | [7] 109% | [8] 95.9% | [9] 126% | [10] 119% | [11] 94.3% | [12] 114% | [13] 122% | [15] 85.2% | [16] 113% | [17] 94.7% | [18] 22% | [19] 143%
active: [14] -14%

CN1CCN(Cc2ccc(NC(=O)c3[nH]ncc3Nc3ccnc4ccsc34)cc2)CC1
active: [5] -44.9% | [8] 2.32% | [18] 0.622%
inactive: [1] 14.7% | [2] 26.5% | [3] 60.6% | [4] 12.6% | [6] 20.3% | [7] 56.6% | [9] 85.7% | [10] 48.9% | [11] 66.4% | [12] 30.1% | [13] 20.5% | [14] 29.2% | [15] 34% | [16] 38.4% | [17] 64.1% | [19] 54.9%
